Bioassay records deposited in PubChem BioAssay by National Center for Advancing Translational Sciences (NCATS).
Hits are enriched below; roughly 3.2% of the tested compounds scored in any of these assays.
p53null 39C kill = qHTS Screen for Compounds that Selectively Target Cancer Cells with p53 Mutations: Cytotoxicity of p53 Null Cells at the Nonpermissive Temperature; H1299 p53-null (neo) cells, 39C, ATPlite viability, 24 h; Potency, µM (highest dose often 46.1 µM), actives largely listed as cytotoxic; 55,000 tested, 0.97% active; AID 904, 2007; further: nearly all actives have a fitted effect of over 50% in size
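Following overnight plating at 37C (600 cells/well), H1299-neo or H1299-p53A138V cells are dosed up to 46 uM. Incubation lasts 24 hr at 39C before ATP detection.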
PMP22 txn = Cell-based coincidence reporter assay to measure PMP22 gene transcription in S16 Pmp22-F2sN cells - Primary screen. S16 Pmp22-F2sN Schwann cells, FLuc/NLuc coincidence luminescence, 24 h. Potency, µM (highest dose often 57.5 µM), usual class: inhibitors. 43,000 tested, 2% active. AID 1508649, 2021; active means clear falling dose curves in both reporters; inconclusive means both reporters move, but less clearly or upward; inactive means either reporter flat; the % is the NLuc reporter signal
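S16 Schwann cells carrying FLuc/NLuc coincidence reporter in the Pmp22 3' UTR treated with compound 24 h at 37C; FLuc then NLuc luminescence read sequentially by dual-luciferase reagents.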
p53null 32C tox = qHTS Screen for Compounds that Selectively Target Cancer Cells with p53 Mutations: Cytotoxicity of p53 Null Cells at the Permissive Temperature; H1299-neo p53 null cells, ATP luminescence, 24 h, 32C; Potency, µM (doses to about 46.1 µM), most hits filed as cytotoxic; 55,000 tested, 0.62% active; AID 903, 2007; further: nearly all actives have a fitted effect of over 55% in size
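H1299-neo (p53 null) cells, 600/well, treated 24 h at 32C with compound up to 46 uM; ATPlite luminescence viability, normalized to DMSO and 100 uM tamoxifen; AC50 by Hill fit.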
mTORC1 inh = Acumen qHTS Assay for Inhibitors of the mTORC1 Signaling Pathway in MEF (Tsc2-/-, p53-/-) Cells: Sytravon; Tsc2-/- p53-/- MEF, phospho-rpS6 immunofluorescence/PI, 24 h; Potency, µM (titrated, usually from 38.3 µM), usual class: inhibitors; 44,000 tested, 0.78% active; AID 493208, 2011; further: nearly all actives have a fitted effect of over 50% in size
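Compounds act on Tsc2-/-, p53-/- fibroblasts carrying an empty vector for 24 h before fixation and dual staining for phospho-S6 and DNA (propidium iodide). Values are percentages of cells above a rapamycin-defined pS6/PI threshold.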
S16 viability = Cell viability qHTS assay in S16 Pmp22-F2sN cells. S16 Pmp22-F2sN Schwann cells (luciferase reporters placed in the Pmp22 gene) viability, CellTiter-Glo, 24 h. Potency, µM (titrated, usually from 57.5 µM), hits mostly cytotoxic. 43,000 tested, 0.48% active. AID 1508642, 2021; further: nearly all actives have a fitted effect of over 65% in size
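Luminescence from CellTiter-Glo, read by CCD camera after a 15 min room-temperature incubation, served as the viability signal. Reporter Schwann cells (S16 Pmp22-F2sN) had been treated with pin-transferred compounds for 24 h at 37C.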
NLuc saturating = Biochemical NLuc saturation counterscreen for small molecule modulators of PMP22 gene expression - Nano-Glo assay; Potency, µM (series often up to 57.5 µM), usual class: inhibitors; shares compounds with PMP22 txn; Secreted NLuc enzyme (filtered S16 cell medium), Nano-Glo luminescence; 690 tested, 4% active
NLuc Km counter = Biochemical coelenterazine-based NLuc counterscreen for small molecule modulators of PMP22 gene expression - Km assay. shares compounds with PMP22 txn. AID 1508639, 2021. secreted NLuc enzyme, coelenterazine luminescence, Km conditions. Potency, µM (series often up to 57.5 µM), actives largely listed as inhibitors. 690 tested, 5% active
FLuc counter = Biochemical FLuc counterscreen for small molecule modulators of PMP22 gene expression | 690 tested, under 10 active | purified P. pyralis FLuc, luminescence, 10 min | Potency, µM (titrated, usually from 57.5 µM), actives largely listed as inhibitors | shares compounds with PMP22 txn
Target sequence (P08659 whole entry, looked up): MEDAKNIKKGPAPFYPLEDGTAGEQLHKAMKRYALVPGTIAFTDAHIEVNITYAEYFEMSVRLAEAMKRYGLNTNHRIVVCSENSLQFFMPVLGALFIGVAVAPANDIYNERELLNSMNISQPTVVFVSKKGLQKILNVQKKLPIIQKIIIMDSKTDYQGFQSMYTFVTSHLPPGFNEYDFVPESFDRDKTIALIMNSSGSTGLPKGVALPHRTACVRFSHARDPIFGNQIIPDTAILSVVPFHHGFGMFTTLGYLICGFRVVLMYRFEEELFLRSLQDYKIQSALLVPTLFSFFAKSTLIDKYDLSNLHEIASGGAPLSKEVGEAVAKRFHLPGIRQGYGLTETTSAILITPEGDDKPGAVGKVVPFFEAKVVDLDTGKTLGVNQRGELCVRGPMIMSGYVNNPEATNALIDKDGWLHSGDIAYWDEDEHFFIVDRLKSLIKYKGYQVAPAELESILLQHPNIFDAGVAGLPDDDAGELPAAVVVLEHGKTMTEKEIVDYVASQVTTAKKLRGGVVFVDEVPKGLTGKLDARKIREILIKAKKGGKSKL
S16 F2sN tox cnf = Cell viability qHTS assay in S16 Pmp22-F2sN cells - Confirmatory screen. shares compounds with PMP22 txn. S16 Schwann cells viability, CellTiter-Glo ATP luminescence, 24 h. Potency, µM (doses to about 57.5 µM), hits mostly cytotoxic. 690 tested, 7% active
PMP22 txn cnf = Cell-based coincidence reporter assay to measure PMP22 gene transcription in S16 Pmp22-F2sN cells - Confirmatory screen; shares compounds with PMP22 txn; S16 Schwann cells Pmp22-F2sN, dual luciferase, 24 h; Potency, µM (doses to about 57.5 µM), usual class: inhibitors; 690 tested, 22% active; active means clear falling dose curves in both reporters; inconclusive means both reporters move, but less clearly or upward; inactive means either reporter flat; the % is the FLuc reporter signal
PMP22 prot conf = Cell-based HiBiT reporter assay to measure PMP22 protein expression in S16 Pmp22-HiBiT cells - Confirmatory screen. S16 Schwann cells Pmp22-HiBiT, luminescence, 48 h. Potency, µM (top dose mostly 27.9 µM), most hits filed as inhibitors. 95 tested, under 10 active. shares compounds with PMP22 txn
Target sequence (P25094 whole entry, looked up): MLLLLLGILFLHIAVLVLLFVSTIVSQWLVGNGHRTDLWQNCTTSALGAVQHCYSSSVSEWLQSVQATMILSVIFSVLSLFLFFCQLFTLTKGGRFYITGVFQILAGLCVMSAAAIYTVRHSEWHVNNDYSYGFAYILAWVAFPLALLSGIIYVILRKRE
Hits are given with their value; – = inactive; ? = inconclusive; · = no result shown. Unless noted, the call rests on the fitted dose curve; in most records, active means well fitted curve in the direction sought with a large enough effect; inconclusive means small, poorly fitted or top-dose-only effect, or another doubt; inactive means no such curve, though single readings can be large; an effect the other way counts as inactive or inconclusive.

SMILES | p53null 39C kill | PMP22 txn | p53null 32C tox | mTORC1 inh | S16 viability | NLuc saturating | NLuc Km counter | FLuc counter | S16 F2sN tox cnf | PMP22 txn cnf | others
CCC(=O)Nc1nnc(SCc2cc(=O)c3cc(C)ccc3[nH]2)s1 | – | ? | – | – | – | · | · | · | · | ·
COc1ccc(CC2C(=O)Nc3ccc(Br)cc32)cc1OC (configuration not stated) | – | – | – | – | – | · | · | · | · | ·
CCc1nn(CC(=O)N2CCCCC2)c(=O)c2cc3sc(C)cc3n12 | – | – | – | – | – | · | · | · | · | ·
O=C(CCOc1ccccc1)N(Cc1cccnc1)c1nc2ccc(F)cc2s1 | – | 13.4µM | – | – | 25.1µM | ? | ? | – | – | –
O=S(=O)(c1ccc(Cl)cc1)c1nnn2c1nc(N1CCCCC1)c1sccc12 | – | ? | – | – | – | ? | – | – | – | ?
O=c1cc(-c2ccccc2)n2c(SCc3ccc(Cl)cc3)nnc2[nH]1 | – | – | – | – | – | · | · | · | · | ·
O=C(COc1ccc(Br)cc1Cl)Nc1ncn[nH]1 | ? | – | ? | – | – | · | · | · | · | ·
CCCC(=O)Nc1nnc(SCc2cc(=O)c3ccc(C)cc3[nH]2)s1 | – | 6.77µM | – | ? | – | ? | ? | – | – | ?
CCOC(=O)c1cc2c(=O)n3ccccc3nc2n(CC(C)C)c1=NC(=O)C(C)(C)Oc1ccc(Cl)cc1 | – | ? | – | – | – | · | · | · | · | ·
COc1ccc(C(=O)Nc2nnc(SCc3cc(=O)c4cc(C)cc(C)c4[nH]3)s2)cc1 | – | – | – | – | – | · | · | · | · | ·
CCOCCCn1c(=N)c(C(=O)NC2CCCC2)cc2c(=O)n3cccc(C)c3nc21 | – | ? | – | – | – | – | – | – | – | ?
Cc1cccc(CS(=O)(=O)Cc2ccc(C(=O)NCc3ccc(Cl)cc3)o2)c1 | – | ? | – | – | ? | · | · | · | · | ·
CCCCNc1nc2c(S(=O)(=O)c3ccc(Cl)cc3)nnn2c2ccsc12 | – | 20µM | – | – | – | – | ? | – | – | –
Cc1ccc(CNC(=O)CCCCCn2c(=O)[nH]c3ccccc3c2=O)cc1 | – | – | – | – | – | · | · | · | · | ·
Cc1cc(C)cc(OCC(=O)N2N=C(C(F)(F)F)CC2(O)C(C)(C)C)c1 (configuration not stated) | ? | · | – | · | · | · | · | · | · | ·
Cc1cccc(Nc2nc3c(S(=O)(=O)c4ccc(Br)cc4)nnn3c3ccsc23)c1C | ? | 12µM | – | – | – | – | ? | – | – | ?
Cc1cc(C)cc(Nc2cc(C(=O)NCCCN(C)C3CCCCC3)c3ccccc3n2)c1 | 13µM | 8.9µM | ? | 4.1µM | ? | – | – | ? | 17µM | 15µM
Cc1nc(-c2ccc(S(=O)(=O)Nc3ccc(C#N)cc3)cc2)co1 | – | – | – | – | – | · | · | · | · | ·
Cc1ccccc1OCCn1c(CCNC(=O)C2CCCCC2)nc2ccccc21 | – | – | – | – | – | · | · | · | · | ·
O=C(Cn1c(=O)n(Cc2ccccc2)c(=O)c2sc3ccccc3c21)Nc1ccccc1 | – | ? | ? | – | – | · | · | · | · | ·
Cc1ccc(NC(=O)Cn2c(=O)n(-c3ccc(C)cc3)c(=O)c3ccc(C(=O)NCc4ccccc4Cl)cc32)cc1 | ? | 4.5µM | – | – | ? | – | – | – | 21.7µM | 5.15µM | PMP22 prot conf=?
Cc1c(C(=O)OC2CCC(C)CC2)[nH]c2c1C(=O)CC(c1ccccc1Cl)C2 (configuration not stated) | – | 10µM | – | ? | – | ? | – | – | – | –
COc1ccc(Br)cc1CC1C(=O)Nc2ccccc21 (configuration not stated) | – | 14µM | – | – | – | ? | ? | – | – | ? | PMP22 prot conf=–
Cc1ccccc1NC(=O)Cn1c(=O)n(CCCCCC(=O)NCc2ccccc2Cl)c(=O)c2sccc21 | – | ? | – | – | – | · | · | · | · | ·
CCN(CC)C(=O)Cn1c(=O)n(CCCCCC(=O)NCc2ccccc2)c(=O)c2sccc21 | – | – | – | – | – | · | · | · | · | ·
CCOc1ccc(NC(=O)c2cc3sc(Cl)cc3n2CC)cc1 | – | 11.9µM | – | – | – | – | – | – | – | ?
Cc1cccc(C)c1Nc1c(-c2ccsc2)nc2ccccn12 | ? | 9.5µM | – | – | ? | ? | 22µM | – | – | ?
Cc1ccc(-n2c(=O)c3ccc(C(=O)NCc4ccccc4Cl)cc3n(CC(=O)Nc3ccc(C)cc3C)c2=O)cc1 | – | 15µM | – | – | – | – | – | – | ? | 8.48µM
O=S(=O)(c1ccc(Cl)cc1)c1nnn2c1nc(NCc1ccccc1)c1sccc12 | ? | ? | – | – | – | · | · | · | · | ·
CCOC(=O)c1ccc(N2C(=O)c3n[nH]c(-c4ccco4)c3C2c2ccc(O)c(OC)c2)cc1 (configuration not stated) | ? | 11µM | – | ? | – | ? | ? | – | – | 19µM
